According to PubChem BioAssay AID1259422 (The Scripps Research Institute Molecular Screening Center, 2018):
The campaign covered roughly 640,000 compounds. About 9,300 (1.5%) were called active. Rule as the data show it: active = inhibition above about 32%; inactive = the rest. This excerpt belongs to a sample that is enriched for actives.

Assay: TEAD-YAP interaction inhibition, primary screen, TEAD-YAP interaction inhibitor project, luminescence, HEK-TIYL cells (AID 1259422);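 also: 0% = median of test compound wells and 100% = reference inhibitor wells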
Details: TEAD-Gal4/YAP UAS-luciferase luminescence, at 9.12 µM, stronger effect = higher value
With `c1ccc(Nc2nc3ncnc(NCc4cccnc4)c3[nH]2)cc1` the inhibition was -5.96% (inactive).
For `C=C(Br)Cn1c(C(C)O)nc2ccccc21` (stereo unspecified), the inhibition was 1.71% (inactive).
For `O=C(Oc1cccc(NC(=O)c2ccccc2Cl)c1)c1ccc(Cl)c(S(=O)(=O)N2CCCCC2)c1`, the inhibition was -1.45% (inactive).
In the case of `CC(C)CC1=NN2C(=N)/C(=C/c3ccc4c(c3)OCO4)C(=O)N=C2S1`, the inhibition was -1.58% (inactive).
In the case of `CC(=O)Nc1ccc(NC(=O)CCCc2nc(-c3ccc(C(C)(C)C)cc3)no2)cc1`, the inhibition was 68.3% (active).
For `Cc1cccc(NC(c2cccc(F)c2)c2ccc3ccc(C)nc3c2O)n1` (stereo unspecified), the inhibition was 1.53% (inactive).
With `CCOC(=O)C1=C(C)NC2=C(C(=O)c3ccccc32)C1c1cc(Br)c(OC)c(OC)c1` (stereo unspecified) the inhibition was 57.2% (active).
With `COc1ccc(Cl)cc1NC(=O)c1cnc(N2CCN(c3ncccn3)CC2)c2ccccc12` the inhibition was 12.9% (inactive).
In the case of `O=c1oc2ccccc2cc1-c1cn(-c2ccccc2)c(=S)[nH]1`, the inhibition was 72.7% (active).
For `Cc1ccc(N(CC(=O)O)C2SC(=O)N(c3ccccc3)C2=O)cc1` (stereo unspecified), the inhibition was -28.6% (inactive).
In the case of `CCn1nnc2c1CCN(CC(O)C(C)(C)C)C2` (stereo unspecified), the inhibition was -9.09% (inactive).
In the case of `COC1CCN(c2ncn(-c3ccc(Nc4nccc(-c5cncc(N6CCOCC6)c5)n4)cc3)n2)CC1`, the inhibition was 51.5% (active).
In the case of `COc1cc(NS(=O)(=O)c2ccc(N/C=C\C(=O)c3cccs3)cc2)nc(OC)n1`, the inhibition was -5.11% (inactive).
For `O=C(Nc1ccc2c(c1)CN(C1CCOCC1)CC2)c1ccc(C(F)(F)F)cc1`, the inhibition was 17.5% (inactive).
With `NC1=NC(=Nc2cc(Cl)cc(Cl)c2)c2ccccc21` the inhibition was -2.03% (inactive).
For `Cc1c(C(c2ccc3c(c2)OCCO3)c2c(C)n(C)n(-c3ccccc3)c2=O)c(=O)n(-c2ccccc2)n1C`, the inhibition was 1.2% (inactive).
With `Cc1ccccc1C(=O)Nc1ccc(Br)c(Cl)c1` the inhibition was -77.6% (inactive).
With `CC(=O)N1c2ccccc2N=C(c2ccc(C)cc2)CC1c1ccc([N+](=O)[O-])cc1` (stereo unspecified) the inhibition was 2.03% (inactive).
With `O=C(c1cc(-c2cccs2)on1)N1CCCC1` the inhibition was -49.2% (inactive).
In the case of `CC1=CCC(C(=O)O)C(C(=O)Nc2nc3ccc(C)cc3s2)C1` (stereo unspecified), the inhibition was -1.36% (inactive).
In the case of `COc1ccc(OC)c(C(=O)COc2ccc(Br)cc2C#N)c1`, the inhibition was 52.8% (active).
For `CC(C)(C)C(=O)Nc1ccc(-c2csc(N)n2)cc1`, the inhibition was -22.9% (inactive).
In the case of `CCn1c(COc2ccccc2)nnc1Sc1ccc([N+](=O)[O-])cc1C=O`, the inhibition was 59.5% (active).
For `COc1ccc(C(=O)CSc2n[nH]c(C)n2)cc1`, the inhibition was -4.7% (inactive).
In the case of `CC(=O)Nc1ccc2nc(NC(=O)c3cc4cc([N+](=O)[O-])ccc4s3)sc2c1`, the inhibition was 16.6% (inactive).
For `Cc1ccc(-c2noc(CCC(=O)N(C)c3ccccc3Cl)n2)cc1`, the inhibition was 13.7% (inactive).
In the case of `COc1ccc(CNCc2cc(-c3ccccc3)cn3nnnc23)cc1`, the inhibition was 16% (inactive).
With `c1ccc(-n2cnc(-c3ccnc(Nc4ccc(N5CCOCC5)cc4)c3)n2)cc1` the inhibition was -7.29% (inactive).
With `O=c1c2c(nc3n1CCCCC3)sc1c(O)cccc12` the inhibition was 92.2% (active).
For `O=C(/C=C\c1ccccc1)Nc1cc2ccccc2cc1NC(=O)/C=C/c1ccccc1`, the inhibition was -0.29% (inactive).
In the case of `CNC(=S)N/N=C/c1cccc(/C=N/NC(=S)NC)c1`, the inhibition was -8.21% (inactive).
For `O=C(CSc1nc2ccc(Br)cc2c2nc3ccccc3n12)NCc1ccccc1`, the inhibition was 0.74% (inactive).
In the case of `CSC1=C(C#N)C(c2ccccc2[N+](=O)[O-])C2=C(CC(C)(C)CC2=O)N1` (stereo unspecified), the inhibition was 15.7% (inactive).
With `O=C(CNC1=NCCCCC1)c1ccc(-c2ccccc2)cc1` the inhibition was -23.5% (inactive).
With `COCCNC(=O)c1sc2nc(C)nc(N3CCCCC3)c2c1C` the inhibition was 8.3% (inactive).
In the case of `CC(=O)c1cccc(N2CC(O)=C(c3nc4ccccc4[nH]3)C2=N)c1`, the inhibition was -5.18% (inactive).
For `COc1cccc(C(=O)NC(=S)Nc2ccc(Br)c(C)n2)c1`, the inhibition was -5.25% (inactive).
For `Oc1ccc(CCNc2nc(NCCN3CCOCC3)nc3c2ncn3-c2ccsc2)cc1`, the inhibition was 34.3% (active).
With `c1ccc(Cn2cc(-c3cnn4c(NCCc5cccnc5)ccnc34)cn2)cc1` the inhibition was -23.6% (inactive).
In the case of `COc1ccc(C2CC(C(F)(F)F)n3ncc(C(=O)NCc4cccs4)c3N2)cc1OC` (stereo unspecified), the inhibition was -29.4% (inactive).
For `COCCNC(=O)/C=C/c1ccc(Br)cc1`, the inhibition was -24.8% (inactive).
For `Cc1occc1C(=O)Nc1ccc(NC(=O)c2ccoc2C)cc1`, the inhibition was -68.2% (inactive).
For `CCC(C)n1c(N(C)Cc2ccccc2)nc2c1c(=O)[nH]c(=O)n2C` (stereo unspecified), the inhibition was 49.9% (active).
For `Cc1cccc(CC(=O)Nc2cnn(-c3cccc(C(=O)N(C)Cc4ccon4)c3)c2)c1`, the inhibition was 8.24% (inactive).
For `Cc1cc(/C=C2/C(=N)N3C=CSC3=NC2=O)c(C)n1-c1ccc(F)cc1`, the inhibition was 41.3% (active).
With `COc1cc(Nc2cc(-c3nocc3-c3cnn(C)c3)ccn2)ccc1N1CCOCC1` the inhibition was 15% (inactive).
In the case of `CCc1cc2c(=O)c(-c3ccc4c(c3)OCCCO4)coc2cc1OC`, the inhibition was -34.2% (inactive).
For `Cc1cc(C)cc(Cn2c(NCc3ccncc3)cc(=O)n(C)c2=O)c1`, the inhibition was 33.7% (active).
With `CCCCNC(=O)C(=O)NCC1COc2ccccc2O1` (stereo unspecified) the inhibition was -0.58% (inactive).
For `CC(=O)Nc1ccc(NC(=O)C(=O)NCc2ccc(F)cc2)cc1`, the inhibition was 0.35% (inactive).
In the case of `CS(=O)(=O)c1cccc(S(=O)(=O)N2CCCc3ccccc32)c1`, the inhibition was 3.88% (inactive).
For `CN(Cc1cccnc1)C(=O)c1cc(COc2ccc3ncccc3c2)on1`, the inhibition was 40.8% (active).
With `CCOC(=O)Nc1c(C(=O)OC)[nH]c2ccc(C)cc12` the inhibition was -2.73% (inactive).
With `COc1cc(/C=N/N=C2/NC(=O)CS2)ccc1OC(=O)c1ccccc1C` the inhibition was 3.4% (inactive).
For `CCC(CO)Nc1ccc2ncc(-c3ccccc3)n2n1` (stereo unspecified), the inhibition was 33.7% (active).
In the case of `O=S(=O)(O)CCC[n+]1ccc(/C=C/c2c[nH]c3ccccc23)cc1`, the inhibition was 3.32% (inactive).
For `CCCOc1ccc(/C=N/NC(=O)OC)c(O)c1`, the inhibition was -15.8% (inactive).
With `CC1CN(C(=S)c2ccc(Br)cc2)CC(C)O1` (stereo unspecified) the inhibition was 6.13% (inactive).
For `CCOC(=O)c1c(NC(=O)CSc2nnc(CNC(=O)c3cc(OC)cc(OC)c3)n2-c2cccc(C)c2)sc2c1CCCC2`, the inhibition was 3.65% (inactive).
With `COc1ccccc1N1CCN(S(=O)(=O)c2ccccc2[N+](=O)[O-])CC1` the inhibition was 13% (inactive).
With `FC(F)(F)c1cccc(CNc2nc(N3CCN(c4ccccn4)CC3)nc3c2ncn3-c2ccsc2)c1` the inhibition was -7.69% (inactive).
In the case of `CCOc1ccc(NC(=O)c2ccc3c(=O)n(-c4ccc(F)cc4)c(=S)[nH]c3c2)cc1`, the inhibition was 4.1% (inactive).
For `CCCCNc1cc(-c2cccc(OC)c2)ncn1`, the inhibition was 64.6% (active).
For `COC(=O)C(NNc1ccccc1C)(NC(=O)c1ccc(Cl)cc1)C(F)(F)F` (stereo unspecified), the inhibition was -4.69% (inactive).
In the case of `O=C(NCC1CCCN(Cc2nc(-c3ccccc3)cs2)C1)c1cccs1` (stereo unspecified), the inhibition was 9.19% (inactive).
With `CN1CCN(C(=O)c2cc(-c3cccs3)n(CC(=O)N3CCC(O)CC3)n2)CC1` the inhibition was -2.96% (inactive).
With `COc1cccc(-c2ccccc2NC(=O)C2CCN(Cc3ccccn3)CC2)c1` the inhibition was 10.6% (inactive).
For `c1cncc(Nc2nc(NCc3nc4ccccc4[nH]3)c3ncn(-c4ccsc4)c3n2)c1`, the inhibition was 84.1% (active).
With `CC(C)[C@@H](CO)Nc1ccc2ncc(-c3ccc(O)cc3)n2n1` the inhibition was -7.09% (inactive).
In the case of `CCn1c(=O)cc(SCC(=O)Nc2nc(C)cs2)c2ccccc21`, the inhibition was -2.9% (inactive).
For `Cn1c(SCC(=O)Nc2nnc(-c3ccccc3)s2)nnc1-c1ccccc1`, the inhibition was -17.2% (inactive).
In the case of `O=C(NCc1ccncc1)C(=O)NCC1OCCCN1S(=O)(=O)c1cccs1` (stereo unspecified), the inhibition was 0.25% (inactive).
With `O=C(NCCc1ccccc1)c1ccc(C(=O)c2ccccc2)o1` the inhibition was -31.4% (inactive).
In the case of `Cc1c(C(=O)Nc2ccc3c(c2)Cc2ccccc2-3)oc2ccccc12`, the inhibition was -8.71% (inactive).
With `Cc1ccc(NC(=O)CSc2nc3cc4c(cc3cc2C#N)OCCO4)cc1` the inhibition was 20.6% (inactive).
In the case of `COc1cccc(-c2cnc3ccc(NCc4ccco4)nn23)c1`, the inhibition was 8.66% (inactive).
For `COc1cccc(C(=O)NC(=S)Nc2cccc(C(=O)O)c2)c1`, the inhibition was 30.7% (inactive).
For `COc1ccc(-c2nc(Nc3ccc(C)c(F)c3)c3ccccc3n2)cc1OC`, the inhibition was -0.35% (inactive).
For `Cc1ccc2nc(-c3ccncc3)cc(C(=O)Nc3ccc4c(c3)OCCO4)c2c1`, the inhibition was 43.3% (active).
In the case of `COc1ccccc1N1CCN(c2ncnc3sc(C(=O)N4CCCCC4C)c(C)c23)CC1` (stereo unspecified), the inhibition was 6.82% (inactive).
With `COc1ccc(C(=O)N/N=C/c2c(O)ccc3ccccc23)cc1` the inhibition was 58.3% (active).
For `O=C(NCc1ccc(F)cc1)c1nc2c(nnn2Cc2ccc3c(c2)OCO3)c(=O)[nH]1`, the inhibition was -15.6% (inactive).
For `CN(C)c1ccc(-c2nc3ccc(C(=O)O)cc3s2)cc1`, the inhibition was 96.5% (active).
For `CCOC(=O)c1c(NC(=O)c2cc(OC)c(OC)c(OC)c2)sc(C(=O)N2CCCC2)c1C`, the inhibition was -7.23% (inactive).
In the case of `OC[C@@H]1CCCN1c1ccnc2c(-c3ccc4c(c3)OCO4)cnn12`, the inhibition was 55.2% (active).
With `COc1cc(Nc2ccnc(Nc3ccc(N4CCOCC4)cc3)n2)cc(OC)c1OC` the inhibition was 72.7% (active).
For `CCN=C1SC(CC(=O)Nc2ccccc2SC)C(=O)N1CC` (stereo unspecified), the inhibition was -3.27% (inactive).
In the case of `O=C(c1ccco1)N1CCN(c2nccn3c(-c4cccc(O)c4)cnc23)CC1`, the inhibition was -3.76% (inactive).
In the case of `Cc1cccc(C(=O)Nc2sc3c(c2C(=O)Nc2ccccn2)CCCC3)c1`, the inhibition was -4.61% (inactive).
With `Cc1nc(N2CCN(c3ccccn3)CC2)c2c(C)c(C(=O)Nc3ccccc3C(F)(F)F)sc2n1` the inhibition was -2.56% (inactive).
With `Cc1csc(NC(=O)c2ccc(I)cc2)n1` the inhibition was -17.9% (inactive).
In the case of `CN(C)c1cccc(Nc2nc(NCCN3CCOCC3)c3ncn(-c4ccccc4)c3n2)c1`, the inhibition was 3.8% (inactive).
For `C=CCN(CC=C)C(=O)CSc1nnc2c3ccccc3n(C)c2n1`, the inhibition was -18.1% (inactive).
In the case of `O=C(NCCOc1ccccc1)c1cnc(NCCCN2CCCC2=O)s1`, the inhibition was -45.5% (inactive).
With `CC1CC1c1ccc(/C=C(\C#N)C(=O)Nc2cccc([N+](=O)[O-])c2)o1` (stereo unspecified) the inhibition was -64.5% (inactive).
With `COc1ccc(/C=C2N=C(/C=C/c3ccc(Cl)cc3Cl)OC\2=O)cc1OC(C)=O` the inhibition was -1.28% (inactive).
